Experimental findings from the supplement of paper PMC13380429 are described below.

The subject of this assay is Vero E6 infected with SARS-CoV-2. The assay is described as follows: SARS-CoV-2 infection rate relative to infected DMSO; higher = more infection, active = 60 or less. The note with it: 24 h.
With `COc1cc(OC2CCN(C)CC2)ccc1Nc1ncc2c(n1)n(C1CCCC1)c(=O)n2C` (0.833333 µM), the SARS-CoV-2 infection rate is 98% (inactive).

Consider `COc1ccc(-n2[nH]c3c4c(ncc3c2=O)CCCCC4)cc1` (10 µM), for which the SARS-CoV-2 infection rate is 96% (inactive).

Take `OC[C@H]1O[C@H]([S-])[C@H](O)[C@@H](O)[C@@H]1O.[Au+]` [aurothioglucose] (10 µM): the SARS-CoV-2 infection rate was 110% (inactive). The figure for `O=C(COc1ccc(Cl)cc1)N1CCN(Cc2ccc3c(c2)OCO3)CC1` [fipexide] (10 µM) is 112% (inactive); for `CCc1cnc(N2CCC(c3nc(COc4ccc(-n5cnnn5)cc4)cs3)CC2)nc1` (10 µM) it is 97% (inactive).

For `CCN(CC)CC(=O)Nc1c(C)cccc1C` [lidocaine] (10 µM), the SARS-CoV-2 infection rate is 100% (inactive).

`CCCn1c(=O)c2[nH]c(C3CCCC3)nc2n(CCC)c1=O` (10 µM): the SARS-CoV-2 infection rate was 105% (inactive). The figure for `CS(=O)(=O)c1ccc(Cn2c3c(c4cc(F)cc(F)c42)CCCC3CC(=O)O)cc1` (stereo not given) (10 µM) is 90% (inactive); for `CC(C)(Cc1ccc2ccccc2c1)NC[C@@H](O)COc1cccc(Cl)c1C#N` (10 µM) it is 9.5% (active); for `N=C(N)NC(=N)Nc1cccc(Cl)c1` [m-chlorophenylbiguanide] (10 µM) it is 108% (inactive).

For `Cc1ccc2cc(-c3c(C)ccc(C(=O)c4c(-c5ccccc5)n(C)n(-c5ccccc5)c4=O)c3N)ccc2n1` (10 µM), the SARS-CoV-2 infection rate is 76% (inactive). As for `Cn1nnnc1SCC1=C(C(=O)O)N2C(=O)[C@@H](NC(=O)[C@H](OC=O)c3ccccc3)[C@H]2SC1` [cefamandole-nafate] (10 µM), the SARS-CoV-2 infection rate was 102% (inactive). Next, `Clc1ccc2nsnc2c1NC1=NCCN1` [tizanidine] (10 µM): 112% (inactive). As for `Cc1nc2ccc(NC(=O)Nc3ccnc4cccnc34)cc2o1` (10 µM), the SARS-CoV-2 infection rate was 99.5% (inactive). Next, `CC(=O)Oc1ccccc1C(=O)Oc1ccccc1C(=O)O` [acetylsalicylsalicylic-acid] (10 µM): 103% (inactive); `CCCn1c(=O)[nH]c(=O)c2nc[nH]c21` [enprofylline] (10 µM): 94% (inactive). Take `O=C(Cc1ccccc1)Nc1nc2ccc(Cl)cc2c2nc(-c3ccco3)nn12` (10 µM): the SARS-CoV-2 infection rate was 110% (inactive).

On to `CCn1cc(C(=O)O)c(=O)c2cc3c(cc21)OCO3` [oxolinic-acid] (10 µM), for which the SARS-CoV-2 infection rate was 96% (inactive). With `CN(C)CCC(c1ccccc1)c1ccccn1` (stereo not given) [pheniramine] (10 µM), the SARS-CoV-2 infection rate is 110% (inactive). Consider `O=C(CCCN1CCC(O)(c2ccc(Br)cc2)CC1)c1ccc(F)cc1` [bromperidol] (10 µM), for which the SARS-CoV-2 infection rate is 106% (inactive).

Take `CCCCNc1c(C(=O)OCC)c(C)nc2c1cnn2CC` [tracazolate] (10 µM): the SARS-CoV-2 infection rate was 92.5% (inactive). On to `NC(=O)c1ccc(F)c2c1C[C@@H](N(C1CCC1)C1CCC1)CO2` [robalzotan] (10 µM), for which the SARS-CoV-2 infection rate is 100% (inactive). Next, `Cc1cc(C)c(S(=O)(=O)n2cc(C)cc2C)c(C)c1` (10 µM): 102% (inactive); `CC1CCN(C(c2ccc(F)cc2)c2ccc(C(C)C(=O)O)cc2-c2ccc(C(F)(F)F)cc2)CC1` (stereo not given) (10 µM): 106% (inactive). The figure for `O[C@@H]1CCCC[C@H]1N1CCC(c2ccccc2)CC1` (racemic) [vesamicol] (10 µM) is 98.5% (inactive). Next, `CN1CC[C@@H](NC(=O)Nc2ccc(C#N)cc2)C[C@@H]1c1nc2ccccc2[nH]1` [glasdegib] (10 µM): 100% (inactive); `CCN(C(C)=O)c1cccc(-c2ccnc3c(C#N)cnn23)c1` (10 µM): 98.5% (inactive); `Cc1c(O)c(=O)ccn1C` [deferiprone] (10 µM): 98% (inactive).

`OC[C@H]1O[C@@H](n2cnc3c(N[C@H]4CCC[C@@H]4O)ncnc32)[C@H](O)[C@@H]1O` (10 µM): the SARS-CoV-2 infection rate is 100% (inactive). In the case of `Cc1ccc(-c2ccc(C)cn2)nc1` [abametapir] (10 µM), the SARS-CoV-2 infection rate is 106% (inactive).

`COc1ccc(N(C(=O)Oc2c(C)cccc2C)c2ccnc(Nc3ccc(N4CCN(C)CC4)cc3)n2)c(OC)c1` (10 µM): the SARS-CoV-2 infection rate is 111% (inactive). Next, `CC1(C)CC[C@]2(C(=O)O)CC[C@]3(C)C(=CC[C@@H]4[C@@]5(C)CC[C@H](O)C(C)(C)[C@@H]5CC[C@]43C)[C@@H]2C1` [oleanolic-acid] (10 µM): 110% (inactive); `Nc1c2c(nc3c1CCC3)CCCC2` [ipidacrine] (10 µM): 83.5% (inactive); `COC(=O)/C=C/C(=O)OCCN1C(=O)CCC1=O` [diroximel-fumarate] (10 µM): 101% (inactive).

For the compound `COc1cc2nc(C3CC3)nc(N3CCN(c4ccccc4OC)CC3)c2cc1OC` (0.833333 µM), the SARS-CoV-2 infection rate is 99% (inactive). Next, `CCN(CC)CCCCNc1ncc2cc(-c3c(Cl)cccc3Cl)c(NC(=O)NC(C)(C)C)nc2n1` (0.833333 µM): 117% (inactive); `COc1ccc(NS(=O)(=O)c2ccc(I)cc2)cc1N1CCN(C)CC1` (10 µM): 98.5% (inactive); `CN1C[C@@H]2CN(c3ccc(-c4ccccc4)nn3)C[C@@H]2C1` (10 µM): 91% (inactive).

As to `O=C(O)Cn1nnc(-c2cc(N3CCC(Oc4cc(F)ccc4Br)CC3)no2)n1` (10 µM), the SARS-CoV-2 infection rate was 104% (inactive).

As for `C/C(=N\Nc1nnc2c(n1)[nH]c1c(C)cccc12)c1ccccn1` (10 µM), the SARS-CoV-2 infection rate was 107% (inactive).
